# Results filed as inconclusive are left out. Unmarked numbers belong to inactive results. The source made the active and inactive calls. Unless noted, calls come from the whole dose curve; as a rule, active = well fitted cell-killing curve with a large enough effect in the repeat runs; inconclusive = weak or mixed curves, or effect the other way; inactive = no such curve, though single readings can be large or run the other way.
# Target: Progesterone receptor (Homo sapiens) (UniProt P06401)
# Assay: qHTS assay to identify small molecule antagonists of the progesterone receptor (PR) signaling pathway (AID 1346795; active = well fitted inhibition curve with a large enough effect in the signal ratio in the repeat runs, not every such curve was filed as active; the % refers to the signal ratio)
# Settings: PR-UAS-bla HEK293T, beta-lactamase FRET ratio, 16 h; series mostly up to 92.4 µM; activity change, negative = inhibition: at the top concentration
# How it was run: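 Antagonist mode: compounds tested against 1 nM (final) promegestone stimulation in HEK293T cells expressing PR-UAS-bla reporter, 16 hr at 37C, 5% CO2; beta-lactamase activity detected via B/G FRET substrate after 2 hr at room temperature.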
# % is set by controls: 0 for no effect and ±100 for the full control effect; potency is the fitted concentration of half-maximal effect.
# Chain of Progesterone receptor (Homo sapiens) (P06401 whole entry, looked up): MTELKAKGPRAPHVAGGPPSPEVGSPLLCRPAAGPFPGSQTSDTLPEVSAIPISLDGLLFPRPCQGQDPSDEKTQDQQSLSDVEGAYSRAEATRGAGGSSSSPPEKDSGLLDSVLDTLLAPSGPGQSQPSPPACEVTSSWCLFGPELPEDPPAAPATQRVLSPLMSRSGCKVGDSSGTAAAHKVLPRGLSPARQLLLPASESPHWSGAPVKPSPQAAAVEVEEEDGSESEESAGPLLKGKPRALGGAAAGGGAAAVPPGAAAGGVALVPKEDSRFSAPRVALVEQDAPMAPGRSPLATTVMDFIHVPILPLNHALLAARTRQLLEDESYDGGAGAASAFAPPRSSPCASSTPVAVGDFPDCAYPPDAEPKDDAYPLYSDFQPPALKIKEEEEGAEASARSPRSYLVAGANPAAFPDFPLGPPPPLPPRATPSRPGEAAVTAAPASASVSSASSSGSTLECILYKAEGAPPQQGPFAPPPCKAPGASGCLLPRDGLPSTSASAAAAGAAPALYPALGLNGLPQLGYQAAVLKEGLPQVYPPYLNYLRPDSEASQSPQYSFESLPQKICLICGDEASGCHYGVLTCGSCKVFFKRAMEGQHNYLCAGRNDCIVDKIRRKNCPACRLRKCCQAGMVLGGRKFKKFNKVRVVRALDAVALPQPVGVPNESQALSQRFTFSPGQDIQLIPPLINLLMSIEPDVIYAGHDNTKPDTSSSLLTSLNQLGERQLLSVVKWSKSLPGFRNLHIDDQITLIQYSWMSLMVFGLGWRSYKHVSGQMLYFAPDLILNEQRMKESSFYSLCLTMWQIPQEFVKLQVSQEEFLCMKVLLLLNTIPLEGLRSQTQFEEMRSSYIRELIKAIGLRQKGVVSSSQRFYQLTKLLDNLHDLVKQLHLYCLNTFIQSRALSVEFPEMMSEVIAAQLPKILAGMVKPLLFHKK
Structure (SMILES),"activity change, negative = inhibition",Potency
C(=C\c1ccccc1)/c1ccccc1,-6.64%,–
CC(CCC(=O)O)C(=O)O (stereo not given),0.0146%,–
O=C(CCCN1CC=C(n2c(=O)[nH]c3ccccc32)CC1)c1ccc(F)cc1,-19.4% [at 42.5 µM],–
CCOC(C)=O,-8.34%,–
CCCCC(CC)CN (stereo not given),10.2%,–
O=C(Nc1cccc2c(=O)cc(-c3nn[nH]n3)oc12)c1ccc(OCCCCc2ccccc2)cc1,-1.67% [at 42.5 µM],–
CCCCCCCCN,0.311%,–
CC(O)c1ccccc1 (stereo not given),0.823%,–
O=C(Cn1ccnc1[N+](=O)[O-])NCCO,4.47% [at 42.5 µM],–
Cc1ccccc1S,1.86% [at 42.5 µM],–
O=C1c2ccccc2C(=O)C1c1nc2ccccc2c(Br)c1O,5.36%,–
COC(=O)CS,-15.8%,–
CC1(C)O[C@@H]2C[C@H]3[C@@H]4C[C@H](F)C5=CC(=O)C=C[C@]5(C)[C@H]4[C@@H](O)C[C@]3(C)[C@]2(C(=O)CO)O1,16.9% [at 42.5 µM],–
CCC1NC(=O)c2cc(S(N)(=O)=O)c(Cl)cc2N1 (stereo not given),11.2% [at 42.5 µM],–
CCCCCCCCCCC(=O)O,-2.13%,–
CCC(C)(C)OC,-3.09%,–
C1COC1,6.2%,–
O=C1CCCCCCCCCCOCCCCO1,0.293%,–
COc1ccccc1N1CCN(CCCCNC(=O)c2ccc(-c3ccc(C(C)=O)cc3)cc2)CC1,0.969% [at 42.5 µM],–
C=C/C(C)=C/C/C=C(\C)CCC=C(C)C,-1.06%,–

Structure (SMILES),"activity change, negative = inhibition",Potency
O=C1c2ccccc2C(=O)c2c(O)c(O)cc(O)c21,-6.09%,–
O=C(O)C[C@H](NC(=O)OCc1ccccc1)C(=O)O,6.85%,–
CC(=O)Oc1ccc([N+](=O)[O-])cc1CCl,-4.41%,–
CCCCCC#CC(=O)OC,0.948%,–
CC(C)C(O)(c1ccc(OC(F)(F)F)cc1)c1cncnc1 (stereo not given),–,30.5 µM (active)
O=c1[nH]ncc2ccccc12,3.27%,–
C=Cc1ccc(S(=O)(=O)O)cc1,4.15%,–
Cc1cc(C)c(N)cc1C,6.43%,–
CC1CC(OC(=O)C(O)c2ccccc2)CC(C)(C)N1C (stereo not given),7.36% [at 42.5 µM],–
CC(C)=CCC1C(=O)N(c2ccccc2)N(c2ccccc2)C1=O,-9.97% [at 42.5 µM],–
CCOC(=O)OC(C)OC(=O)[C@@H]1N2C(=O)[C@@H](NC(=O)[C@H](N)c3ccccc3)[C@H]2SC1(C)C (stereo not given in full),10.9% [at 42.5 µM],–
OCCOCC#CCOCCO,9.27%,–
c1csc(SSc2cccs2)c1,–,8.63 µM (active)
C=C(C)C(=O)OCCCCCCCCCCCCC,5.67%,–
Cc1cc(C)cc(N)c1,-21.2%,–
C[C@@H]1CN(CCCn2c3ccccc3c3ccccc32)C[C@H](C)N1,–,29.8 µM (active)
NC(=O)c1ccncc1,3.96%,–
CCOC(=O)/C=C/C(=O)OCC,11%,–
O=C(O)c1ccc(OCCCOc2ccc(C(=O)O)cc2)cc1,0.526% [at 42.5 µM],–
CC(=O)N/N=C/c1ccc([N+](=O)[O-])o1,0.0479% [at 42.5 µM],–

# System: not listed separately
# Assay: qHTS assay to identify small molecule antagonists of the progesterone receptor (PR) signaling pathway - cell viability counter screen (AID 1346798); note: nearly all actives have a fitted effect of over 50% in size
# Settings: PR-UAS-bla HEK293T viability, CellTiter-Glo luminescence, 16 h; series mostly up to 92.4 µM; activity change, negative = cytotoxicity: at the top concentration
# How it was run: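 Counter screen for cytotoxicity: viability of PR-UAS-bla HEK293T cells was measured with CellTiter-Glo luminescence following 16 hr compound exposure in the presence of R5020.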
Structure (SMILES),"activity change, negative = cytotoxicity",Potency
C(=C\c1ccccc1)/c1ccccc1,6.91%,–
CC(CCC(=O)O)C(=O)O (stereo not given),-9.5%,–
O=C(CCCN1CC=C(n2c(=O)[nH]c3ccccc32)CC1)c1ccc(F)cc1,0.662% [at 42.5 µM],–
CCOC(C)=O,25.1%,–
CCCCC(CC)CN (stereo not given),-8.29%,–
O=C(Nc1cccc2c(=O)cc(-c3nn[nH]n3)oc12)c1ccc(OCCCCc2ccccc2)cc1,-18.8% [at 42.5 µM],–
CCCCCCCCN,-0.345%,–
CC(O)c1ccccc1 (stereo not given),0.845%,–
O=C(Cn1ccnc1[N+](=O)[O-])NCCO,-0.144% [at 42.5 µM],–
Cc1ccccc1S,4.65% [at 42.5 µM],–
O=C1c2ccccc2C(=O)C1c1nc2ccccc2c(Br)c1O,0.057%,–
COC(=O)CS,3.6%,–
CC1(C)O[C@@H]2C[C@H]3[C@@H]4C[C@H](F)C5=CC(=O)C=C[C@]5(C)[C@H]4[C@@H](O)C[C@]3(C)[C@]2(C(=O)CO)O1,2.03% [at 42.5 µM],–
CCC1NC(=O)c2cc(S(N)(=O)=O)c(Cl)cc2N1 (stereo not given),-4.84% [at 42.5 µM],–
CCCCCCCCCCC(=O)O,17.5%,–
CCC(C)(C)OC,-23.4%,–
C1COC1,-0.489%,–
O=C1CCCCCCCCCCOCCCCO1,-3.52%,–
COc1ccccc1N1CCN(CCCCNC(=O)c2ccc(-c3ccc(C(C)=O)cc3)cc2)CC1,-0.751% [at 42.5 µM],–
C=C/C(C)=C/C/C=C(\C)CCC=C(C)C,-19.6%,–

Structure (SMILES),"activity change, negative = cytotoxicity",Potency
O=C1c2ccccc2C(=O)c2c(O)c(O)cc(O)c21,20.7%,–
O=C(O)C[C@H](NC(=O)OCc1ccccc1)C(=O)O,11.3%,–
CC(=O)Oc1ccc([N+](=O)[O-])cc1CCl,5.18%,–
CCCCCC#CC(=O)OC,-2.53%,–
CC(C)C(O)(c1ccc(OC(F)(F)F)cc1)c1cncnc1 (stereo not given),-0.354%,–
O=c1[nH]ncc2ccccc12,1.39%,–
C=Cc1ccc(S(=O)(=O)O)cc1,-22.5%,–
Cc1cc(C)c(N)cc1C,0.95%,–
CC1CC(OC(=O)C(O)c2ccccc2)CC(C)(C)N1C (stereo not given),1.94% [at 42.5 µM],–
CC(C)=CCC1C(=O)N(c2ccccc2)N(c2ccccc2)C1=O,13.7% [at 42.5 µM],–
CCOC(=O)OC(C)OC(=O)[C@@H]1N2C(=O)[C@@H](NC(=O)[C@H](N)c3ccccc3)[C@H]2SC1(C)C (stereo not given in full),5.08% [at 42.5 µM],–
OCCOCC#CCOCCO,-3.7%,–
c1csc(SSc2cccs2)c1,–,9.69 µM (active)
C=C(C)C(=O)OCCCCCCCCCCCCC,2.29%,–
Cc1cc(C)cc(N)c1,-10.5%,–
C[C@@H]1CN(CCCn2c3ccccc3c3ccccc32)C[C@H](C)N1,–,11.9 µM (active)
NC(=O)c1ccncc1,17.5%,–
CCOC(=O)/C=C/C(=O)OCC,1.7%,–
O=C(O)c1ccc(OCCCOc2ccc(C(=O)O)cc2)cc1,11.2% [at 42.5 µM],–
CC(=O)N/N=C/c1ccc([N+](=O)[O-])o1,16.6% [at 42.5 µM],–
